Hit rate of the full screen: of about 1,400 compounds, about 140 (10%) were called active.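 The calls were made as follows: active = Half-maximal inhibitory dose from the fit at or below ten times the top valid tested dose; inconclusive = Invalid fit, or flat curve showing 30 to 70% inhibition; inactive = the rest.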 The list is a sample of the results. Entries with a potency or affinity are not part of this list.

Chain of Lysine-specific demethylase 4C (Homo sapiens) (Q9H3R0 1-420 limits assumed): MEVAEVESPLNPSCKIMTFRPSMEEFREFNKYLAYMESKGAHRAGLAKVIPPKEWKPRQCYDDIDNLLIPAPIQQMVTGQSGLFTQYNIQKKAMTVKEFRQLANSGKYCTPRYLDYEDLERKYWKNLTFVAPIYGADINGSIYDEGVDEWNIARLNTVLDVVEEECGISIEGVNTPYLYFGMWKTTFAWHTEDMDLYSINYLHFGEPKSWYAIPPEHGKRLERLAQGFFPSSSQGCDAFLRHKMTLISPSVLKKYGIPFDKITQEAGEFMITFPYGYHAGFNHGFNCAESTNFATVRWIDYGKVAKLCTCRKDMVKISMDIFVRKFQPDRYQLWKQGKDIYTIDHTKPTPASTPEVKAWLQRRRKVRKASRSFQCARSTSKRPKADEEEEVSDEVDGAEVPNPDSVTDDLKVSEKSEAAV

This test has as its target Lysine-specific demethylase 4C (Homo sapiens) (UniProt Q9H3R0). In words: GASC-1 (JMJD2C) histone demethylase inhibitors, dose response, biochemical, DELFIA europium, cherry-picked samples (AID 488835).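 Also: signal is the H3K9me2 demethylation product detected by a dimethyl-specific antibody.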 The conditions noted are these: GST-JMJD2C(1-420), H3K9me3 demethylation; series mostly up to 6 µM.
Take `Cc1cccn2c(=O)c(C(=O)NC3CC(C)CC(C)(C)C3)c(O)nc12` (stereo unspecified): the molecule was called inactive.

Consider `Cc1cccc(NC(=O)C2CCN(S(=O)(=O)c3cccc4nsnc34)CC2)n1`, for which the outcome was inactive.

In the case of `CCOc1ccc(NCc2nnc(SCC(=O)Nc3cc(C)on3)n2-c2ccccc2OC)cc1`, the molecule was called inactive.

Turning to `CC(=O)Nc1ccc(NC(=O)CSc2ncnn2-c2ccccc2)cc1`, the molecule was called inactive.

Turning to `COCCNC(=S)N1CCN(C)CC1`, the result was inactive.

Turning to `C/C(=N\N1CCN(c2ccccc2)CC1)c1ccncc1`, the result was inactive.

Consider `COc1ccc(OCC(=O)N/N=C/C(C)=C/c2ccco2)c(Br)c1`, for which the result was inactive.

As for `COc1ccc(OC)c(/C=N/NC(=O)CNC(=O)c2ccc(S(=O)(=O)N3CCOCC3)cc2)c1`, the call was inactive.

Regarding `CC(C)(C)n1nnnc1C(c1cccnc1)N1CCN(c2ccccc2)CC1` (stereo unspecified), the molecule was called inactive.

As for `Cc1cccc(N2CCN(C(=O)c3ccc(CS(=O)(=O)c4ccccc4C)o3)CC2C)c1` (stereo unspecified), the outcome was inactive.

For the molecule `Cc1ccc(C(O)(C(=O)NNc2ccccn2)c2ccc(C)cc2)cc1`, the molecule was classed as inactive.

`Cc1ccc(C)c(N(C(=O)c2csnn2)C(C(=O)NC2CCCC2)c2cccnc2)c1` (stereo unspecified): the outcome was inactive.

Consider `CN(c1cccc(Cl)c1)S(=O)(=O)c1cccc(C(=O)Nc2ccc3c(c2)CCC3)c1`, for which the molecule was called inactive.

With `O=C(O)COc1ccc(NC(=O)C(c2ccccc2)c2ccccc2)cc1`, the molecule was classed as inactive.

For the molecule `Cc1ccc(-n2nnc3c(SCC(=O)NCC4CCCO4)ncnc32)cc1` (stereo unspecified), the molecule was called inactive.

As to `CC(=O)c1sc(NC(=O)c2ccc(C)cc2)nc1C`, the molecule was classed as inactive.

On to `Cc1ccc(CNC(=O)Cc2ccc(-c3ccccc3)cc2)cc1`, for which the result was inactive.

Take `NCCN1CCN2C(=O)CN(C(=O)c3ccccc3)CC12` (stereo unspecified): the call was inactive.

Regarding `CC(CC(=O)Nc1cc([N+](=O)[O-])ccc1Cl)c1ccccc1` (stereo unspecified), the result was inactive.

Turning to `COc1ccc(NC(=O)CCN2CCCCCC2)cc1`, the molecule was classed as inactive.

For the molecule `COc1ccc(N(CC(=O)Nc2ccc(S(=O)(=O)N3CCCC3)cc2)S(C)(=O)=O)cc1OC`, the molecule was called inactive.

As to `Cc1ccc(NC(=O)c2ccc(OC(=O)CCN3C(=O)c4ccccc4C3=O)cc2)cc1`, the molecule was classed as inactive.

On to `Cc1ccc(NC(=O)CSc2nnc(-c3cccs3)n2Cc2ccco2)cc1`, for which the call was inactive.

Consider `COc1ccc(N2CCN(C(=O)CSc3nnc(-c4cccnc4)n3-c3ccccc3)CC2)cc1`, for which the result was inactive.

With `COc1cc(S(=O)(=O)N(Cc2cccs2)CC2CCCO2)ccc1-n1cnnn1` (stereo unspecified), the call was inactive.

For the molecule `CCOC(=O)c1sc2nc(N3CCOCC3)c3c(c2c1N)CCN(Cc1ccccc1)C3`, the molecule was called inactive.

`CCOC(=O)c1c(C)[nH]c(C)c1S(=O)(=O)N(C)CC(=O)N(C)Cc1ccccc1`: the result was inactive.

As for `CCOC(=O)c1c(S(=O)(=O)N2CCN(c3ccc(F)cc3)CC2)c(C)n(C)c1C`, the call was inactive.

For the molecule `C[C@H]1CN([C@@H](C)CO)C(=O)c2cccc(NS(=O)(=O)c3ccc(F)cc3)c2O[C@H]1CN(C)S(=O)(=O)c1cn(C)cn1`, the molecule was classed as inactive.

As to `Cc1ccc(C(=O)CN2C(=O)C(=O)N(Cc3ccccc3)C2=O)cc1`, the result was inactive.

Take `COc1cccc(/C=C/C(=O)OCC(=O)NCc2ccc(Cl)cc2)c1`: the outcome was inactive.

In the case of `O=C(Nc1c(Cl)cccc1Cl)c1cc(-c2ccco2)on1`, the result was inactive.

As to `Cc1ccc(C(=O)NCc2ccco2)cc1Br`, the outcome was inactive.

With `Cc1ccc(S(=O)(=O)N(C)C[C@@H]2Oc3ccc(NC(=O)Cn4cnnn4)cc3C(=O)N([C@@H](C)CO)C[C@H]2C)cc1`, the result was inactive.

`CCn1c(CNC(=O)Cc2ccc(OC)cc2)nnc1SCC(=O)NC1CCCCC1`: the molecule was classed as inactive.

Take `CCn1nnnc1SCC(=O)NCc1cccs1`: the molecule was called inactive.

Regarding `CC(C)CC(=O)Nc1ccccc1N1CCOCC1`, the result was inactive.

Regarding `Cc1ccccc1-c1ccc(=O)n(CC(=O)Nc2ccc(N3CCOCC3)cc2)n1`, the molecule was classed as inactive.

On to `CC1Oc2ccccc2N(Cc2ccccc2Cl)C1=O` (stereo unspecified), for which the molecule was called inactive.

`CCOC(=O)C1=C(CSc2nc(-c3ccncc3)ccc2C#N)OC(N)=C(C#N)C1c1cccnc1` (stereo unspecified): the molecule was classed as inactive.

Regarding `CCn1c(SCC(=O)NCC(=O)Nc2ccc(F)cc2)nnc1-c1ccncc1`, the result was inactive.

For the molecule `Cc1nc2sc(C(c3cccc(F)c3)N3CCOCC3)c(O)n2n1` (stereo unspecified), the call was inactive.

As to `Cc1cc(=S)c2cccc(C)c2[nH]1`, the call was inactive.

Turning to `CC(C)CC1c2[nH]c3ccccc3c2CCN1C(=O)c1cnccn1` (stereo unspecified), the call was inactive.

On to `Cc1noc(C)c1S(=O)(=O)N(C)C[C@H]1Oc2c(cccc2N(C)C)C(=O)N([C@H](C)CO)C[C@@H]1C`, for which the molecule was called inactive.

Consider `CCOC(=O)c1c(C)[nH]c(C(=O)CN2CCOCC2)c1C`, for which the call was inactive.

On to `FC(F)(F)c1cccc(NCc2cn3cccnc3n2)c1`, for which the outcome was inactive.

With `Cc1ccc(OCc2nnnn2-c2ccccc2)cc1`, the outcome was inactive.

For `O=C(Nc1cccnc1)c1ccccc1Oc1ccccc1`, the molecule was classed as inactive.

As for `CCOc1cc(NC(=S)NCCOC)c(OCC)cc1NC(=O)c1cccs1`, the result was inactive.

As to `Cc1nnc(N(C)C(=O)c2ccccn2)s1`, the molecule was called inactive.

For the molecule `O=C(COc1c(CO)cc(Br)cc1CO)NC1CCCc2ccccc21` (stereo unspecified), the molecule was called inactive.

As for `CCOC(=O)N1CCN(C(=S)NC(C)(C)C)CC1`, the molecule was classed as inactive.

`Cc1cccc(CN2CCC(Oc3ccc(C(=O)N4CCCC4)cc3)CC2)n1`: the molecule was classed as inactive.

Take `CCOC(=O)c1c(S(=O)(=O)N2CCCC(C(=O)Nc3ccc(C)cn3)C2)c(C)n(C)c1C` (stereo unspecified): the call was inactive.

As for `CCOC(=O)c1c(S(=O)(=O)NCC(=O)Nc2cccc(C)c2C)c(C)n(C)c1C`, the call was inactive.

Regarding `CCCCCCC(=O)N1CCN(c2cc3c(cc2F)c(=O)c(C(=O)O)cn3CC)CC1`, the molecule was called inactive.

As for `c1csc(Cn2nnnc2CN2CCN(c3nc4ccccc4s3)CC2)c1`, the molecule was classed as inactive.

Turning to `O=C(NCc1nnc(SCC(=O)N2CCCC2)o1)c1c(F)cccc1Cl`, the molecule was called inactive.

With `CCC(=O)Nc1cc2c(C)cc(=O)oc2cc1C`, the call was inactive.

For `COc1ccc(C(=O)Nc2ncc3c(n2)CC(c2ccco2)CC3=O)cc1` (stereo unspecified), the molecule was classed as inactive.

In the case of `O=C(Nc1ccc(-c2csc(Nc3ccc(Cl)cc3)n2)cc1)c1ccccc1`, the molecule was classed as inactive.

Take `C[C@H]1CN([C@@H](C)CO)C(=O)c2cc(NC(=O)C3CCCCC3)ccc2O[C@H]1CN(C)S(=O)(=O)c1ccccc1`: the molecule was classed as inactive.

As for `COC(=O)[C@]1(C)N[C@H](CN(C)S(=O)(=O)c2ccc(C)cc2)[C@@H]2C(=O)N(Cc3ccccc3)C(=O)[C@@H]21`, the molecule was classed as inactive.

Turning to `O=c1oc2ccccc2c(O)c1C=NCc1ccccn1`, the outcome was inactive.

In the case of `Cc1ccc(Nc2nc3nonc3nc2N(C)C)cc1`, the call was inactive.
